Test results taken from PubChem BioAssay (NCATS).
Inconclusive results are not listed. Active and inactive are the calls of the source. The call rests on the fitted dose curve; in most records, active means well fitted curve in the direction sought with a large enough effect; inconclusive means small, poorly fitted or top-dose-only effect, or another doubt; inactive means no such curve, though single readings can be large; an effect the other way counts as inactive or inconclusive.

Key:
[1] = HEK293 12hr Apoptosis Induction qHTS against the NCATS CANVASS Library (AID 1347361)
Procedure, shortened: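 HEK293 cells (500/well) were exposed to an 11-point qHTS concentration series for 12 hours at 37 degrees C. Caspase-3/7 activity was then read by DEVD-substrate luciferase luminescence after 15 min at room temperature.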

[2] = target: Luciferin 4-monooxygenase (Photinus pyralis) (UniProt P08659); test: Firefly luciferase counterscreen qHTS: Assay Interference Panel against the NCATS CANVASS Library (AID 1347363); further: series mostly up to about 57 µM
Chain of Luciferin 4-monooxygenase (Photinus pyralis) (P08659 whole entry, looked up): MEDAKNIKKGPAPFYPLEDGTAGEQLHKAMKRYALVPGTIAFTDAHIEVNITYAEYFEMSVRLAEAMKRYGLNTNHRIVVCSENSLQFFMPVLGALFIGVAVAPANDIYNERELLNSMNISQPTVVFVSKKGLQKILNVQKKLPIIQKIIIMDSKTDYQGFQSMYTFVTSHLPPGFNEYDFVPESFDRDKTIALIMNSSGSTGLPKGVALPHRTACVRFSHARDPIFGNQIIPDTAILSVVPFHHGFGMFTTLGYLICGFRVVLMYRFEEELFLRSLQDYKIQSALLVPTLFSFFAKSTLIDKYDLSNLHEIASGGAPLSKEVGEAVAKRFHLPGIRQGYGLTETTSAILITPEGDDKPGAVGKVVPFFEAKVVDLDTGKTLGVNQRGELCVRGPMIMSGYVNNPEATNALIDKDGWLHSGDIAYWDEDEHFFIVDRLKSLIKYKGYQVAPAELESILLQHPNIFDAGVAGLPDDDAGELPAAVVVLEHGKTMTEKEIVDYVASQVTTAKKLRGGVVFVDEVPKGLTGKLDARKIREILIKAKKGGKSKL
Procedure, shortened: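 Luminescence inhibition readout: compounds (11-point qHTS) sat 15 min at room temperature with substrate mix (0.013 mM luciferin and ATP), then firefly luciferase was added and signal read 5 min later.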

[3] = KB-8-5-11 Cancer Cell Toxicity qHTS against the NCATS CANVASS Library (AID 1347364); further: nearly all actives have a fitted effect of over 75% in size
Procedure, shortened: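 Luminescent ATP signal (CellTiter-Glo, 10 min at room temperature) measured cell survival of KB-8-5-11 after 72 hr compound treatment. For confirmation, the cells were also grown with 1uM tariquidar.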

[4] = SDT Cancer Cell Toxicity qHTS against the NCATS CANVASS Library (AID 1347365);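 further: SDT canine glioma cells 500 per well in 1536 well plates; series mostly up to about 46 µM; nearly all actives have a fitted effect of over 60% in size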
Procedure, shortened: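 Canine SDT glioma cell toxicity was scored by ATP-dependent luminescence after a 72 hr incubation with an 11-point compound series.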

[5] = KB-3-1 Cancer Cell Toxicity qHTS against the NCATS CANVASS Library (AID 1347366); further: series mostly up to about 46 µM; nearly all actives have a fitted effect of over 75% in size
Procedure, shortened: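 KB-3-1 cells (500/well) in DMEM with 10% FBS were exposed to compounds for 72 h at 37C. Viability was read by CellTiter-Glo luminescence.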

[6] = qHTS for ATAD5 Agonist screened against the NCATS CANVASS Library (AID 1347367);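 further: luciferase reporter driven by ATAD5 which rises upon DNA damage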
Procedure, shortened: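 Luciferase reporter under ATAD5 control, stably integrated in HEK293T cells (2000/well). Compounds (11 points) incubated 16 h at 37C; viability read first by CellTiter-Fluor, then luminescence reporting ATAD5 activation. MMS positive control.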

[7] = G06 Cancer Cell Toxicity qHTS against the NCATS CANVASS Library (AID 1347368); further: series mostly up to about 46 µM; nearly all actives have a fitted effect of over 60% in size
Procedure, shortened: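 Quantitative HTS in G06 cells (dog glioma): 72 hr treatment, 11 concentrations, then ATP-based luminescent viability readout; bortezomib 0.1 nM–4.6 uM final as reference.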

[8] = MCF7 Cancer Cell Toxicity qHTS against the NCATS CANVASS Library (AID 1347369)
Procedure, shortened: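 MCF7 cells (500/well) were exposed 72 h at 37 °C to compounds in an 11-point series. Viability was read as ATP content by CellTiterGlo luminescence.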

[9] = qHTS for ATAD5 Antagonist screened against the NCATS CANVASS Library (AID 1347370);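 further: HEK293T cells carrying an ATAD5 luciferase reporter co-treated with 10 µM 5-fluorouridine; series mostly up to about 46 µM; nearly all actives have a fitted effect of over 65% in size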
Procedure, shortened: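 HEK293T-ATAD5 luc reporter, 2000 cells/well; 5hr attach; cpd + 10 uM 5-FUrd; 16hr 37C, 5% CO2. Readouts: CellTiter-Fluor fluorescence (1hr), then Amplite luciferase luminescence (30min RT).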

[10] = J3T Cancer Cell Toxicity qHTS against the NCATS CANVASS Library (AID 1347371);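 further: J3T is a canine glioma cancer cell line seeded at 500 cells per well; series mostly up to about 46 µM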
Procedure, shortened: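 ATP-based cytotoxicity in canine J3T cells: 72 hr exposure at 37C, 11-point titration, CellTiterGlo luminescent detection.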

[11] = target: Nuclear receptor subfamily 1 group I member 3 (Homo sapiens) (UniProt Q14994); test: qHTS for Constitutive Androstane Receptor (CAR) Antagonist screened against the NCATS CANVASS Library (AID 1347372);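 further: cells stimulated with 50 nM CITCO agonist so inhibition reflects antagonism; series mostly up to about 46 µM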
Chain of Nuclear receptor subfamily 1 group I member 3 (Homo sapiens) (Q14994 whole entry, looked up): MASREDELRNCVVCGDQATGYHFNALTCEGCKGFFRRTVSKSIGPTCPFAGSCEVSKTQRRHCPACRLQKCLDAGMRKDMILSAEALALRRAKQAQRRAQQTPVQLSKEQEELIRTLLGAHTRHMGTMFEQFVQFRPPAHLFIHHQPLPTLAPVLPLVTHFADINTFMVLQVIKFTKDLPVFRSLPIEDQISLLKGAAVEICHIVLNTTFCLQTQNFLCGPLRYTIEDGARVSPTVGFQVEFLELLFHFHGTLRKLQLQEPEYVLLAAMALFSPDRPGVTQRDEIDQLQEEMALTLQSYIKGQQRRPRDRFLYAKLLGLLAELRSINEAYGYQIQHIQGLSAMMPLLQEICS
Procedure, shortened: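 Antagonist mode: compound added alongside 50 nM CITCO to HepG2-hCAR-CYP2B6 reporter cells, 24hr at 37C. Viability by CellTiter-Fluor fluorescence, then CAR-driven luciferase by ONE-Glo luminescence.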

[12] = target: Nuclear receptor subfamily 1 group I member 3 (Homo sapiens) (UniProt Q14994); test: qHTS for Constitutive Androstane Receptor (CAR) Agonist screened against the NCATS CANVASS Library (AID 1347373);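 further: every well also contained 1.5 µM PK11195 alongside the test compound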
Procedure, shortened: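 In an 11-point concentration series, compounds were incubated 24hr with HepG2 cells carrying hCAR and a CYP2B6-2.2kb reporter, with PK11195 at 1.5uM final. A CellTiter-Fluor viability read preceded the ONE-Glo luminescence read.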

[13] = qHTS for Hypoxia signaling pathway (HIF-1) antagonists against the NCATS CANVASS Library (AID 1347374);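 further: HRE-bla ME-180 cells stimulated with cobalt chloride to stabilize HIF-1alpha; series mostly up to about 38 µM; nearly all actives have a fitted effect of over 60% in size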
Procedure, shortened: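 Beta-lactamase reporter under HRE control in ME-180 cells; CoCl2 stimulus (60 uM solution as added), compounds 11-pt qHTS, 17 h 37C. CCF4 dye 2 h RT, 460/530 nm emission. CellTiter-Glo viability in same wells.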

[14] = qHTS for Hypoxia signaling pathway (HIF-1) agonists against the NCATS CANVASS Library (AID 1347375)
Procedure, shortened: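 An HRE-beta-lactamase ME-180 line is exposed for 17 h to an 11-point compound series, then read by CCF4-AM FRET. Cytotoxicity is measured in parallel in the same wells with CellTiter-Glo, and autofluorescence is checked separately.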

[15] = qHTS for H2AX Agonists against the NCATS CANVASS Library (AID 1347378)
Procedure, shortened: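 CHO-K1 cells (1000/well, overnight at 37C) exposed to compounds at several concentrations for 3 hr at 37C, 0.76% DMSO final. Lysates read by TR-FRET (phospho-H2AX S139 Eu-cryptate antibody / H2AX-d2 antibody) after 24 hr at room temperature; 665/615 nm ratio.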

[16] = qHTS for Inflammasome Signaling Inhibitors: IL-1-beta AlphaLISA screen against the NCATS CANVASS Library (AID 1347379);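 further: human THP-1 cells primed with LPS then triggered with ATP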
Procedure, shortened: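 THP-1, 1 hr compound pre-incubation, then LPS 250 ng/mL + ATP 1.25 mM (final); 16 hr total with compound; IL-1B AlphaLISA, ex 680/em 615 nm; 11-point qHTS, up to 57.5 uM final.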

[17] = Inflammasome Signaling qHTS Counterscreen: IL-1-beta AlphaLISA counterscreen against the NCATS CANVASS Library (AID 1347381);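 further: cell-free check with purified IL-1β in medium and no THP-1 cells; series mostly up to about 57 µM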
Procedure, shortened: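 Here, no cellular stimulation occurs; compounds in an 11-point series meet 4 pg purified IL-1-beta directly. Bead-based AlphaLISA detection follows (1 h acceptor/antibody, then 30 min donor, dark, room temperature), with excitation at 680 nm.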

[18] = Cytotoxicity qHTS for assessment of Hepg2 cells membrane integrity screened against the NCATS CANVASS Library (AID 1347387)
Procedure, shortened: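 Membrane damage in HepG2 monolayers was estimated from released LDH, measured with CytoTox-ONE (ex 560/em 590 nm), after 5 hr treatment across 0.59 nM - 46 uM final.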

[19] = qHTS for Activators of p53 Stress Response Pathway screened against the NCATS CANVASS Library (AID 1347388)
Procedure, shortened: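 Beta-lactamase reporter driven by p53 response elements in HCT-116 cells, read as the 460 nm/530 nm emission ratio after CCF4 loading, following 16 h of exposure to an 11-point series. Cell viability was measured in the same wells by CellTiter-Glo luminescence.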

[20] = qHTS assay for small molecule disruptors of mitochondrial membrane potential screened against the NCATS CANVASS Library (AID 1347389); further: series mostly up to about 46 µM; nearly all actives have a fitted effect of over 60% in size
Procedure, shortened: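 Cells (HepG2) seeded the day before received compound or DMSO for 1 hr, then Mito-MPS dye for 30 min at 37C; emission at 590 nm over 535 nm gave the polarization signal.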

[21] = qHTS for activators of Nrf2/ARE signaling pathway screened against the NCATS CANVASS Library (AID 1347391); further: nearly all actives have a fitted effect of over 60% in size
Procedure, shortened: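 Activation of Nrf2/ARE was scored in ARE-bla HepG2 cells after 16 h compound exposure using CCF4 beta-lactamase fluorescence ratio readings.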

[22] = qHTS for activators of dead-cell proteases activity screened against the NCATS CANVASS Library (AID 1347392);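 further: luminescence from protease leaking out of membrane-damaged cells cleaving impermeant substrate; rising signal means more cytotoxicity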
Procedure, shortened: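 Luminescent dead-cell protease readout (AAF-aminoluciferin, 15 min, room temperature) after 5 h compound treatment of HepG2 cells (2000/well, pre-attached 18 h). Eleven concentrations.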

[23] = Vero-766 cells viability qHTS against the NCATS CANVASS Library: Counterscreen for Zika virus inhibition assay (AID 1347394)
Procedure, shortened: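 Vero 766 cells (1000/well), without Zika virus, were exposed to compounds for 72 h at 37C. Viability was measured by CellTiter Glo luminescence. Media-only wells served as 100% inhibition.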

[24] = qHTS for inhibitors of Wild type Zika virus screened against the NCATS CANVASS Library (AID 1347396);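 further: ATP luminescence of surviving cells so rescue from viral cell killing; series mostly up to about 46 µM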
Procedure, shortened: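 Vero 766 cells, 1000/well, o/n attach; cpds pin-transferred (11-pt qHTS); WT Zika added; 72 h, 37C, 5% CO2; CellTiter Glo lumi. Uninfected + vehicle = 100% inhibition.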

Measured: Potency

O=C(OC1Cc2c(O)cc(O)cc2OC1c1cc(O)c(O)c(O)c1)c1cc(O)c(O)c(O)c1 (centres undefined)
inactive: [1] | [2] | [3] | [4] | [5] | [6] | [7] | [8] | [9] | [10] | [11] | [12] | [13] | [14] | [15] | [16] | [17] | [18] | [19] | [20] | [21] | [22] | [23] | [24]
